Experimental data: PubChem BioAssay AID1159580 (chemical genetic matrix, 2015)
Where “and” joins values, the source holds several entries; their conditions need not be identical. Equal values may be shown once. About 2,000 (36%) of roughly 5,500 compounds were called active. Another 18% or so got no clear call; they are omitted. Cut-off read from the data, not from the text of the source: active = normalized growth mostly below about 0.91 (no sharp cut-off); inconclusive = no clear call, values can overlap the other calls; inactive = mostly above about 0.92. This is one part of the list.

Experiment: chemical genetic growth profiling, strain panel (AID 1159580);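 note: tested at 20 µM; growth read once vehicle control cultures reached saturation at 30 °C; 1 = growth at the plate median or of vehicle wells; lower values mean less growth of the strain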
Conditions: S. cerevisiae deletion strains, growth OD

Measured: normalized growth

OC[C@H]1O[C@@H](O[C@H]2[C@H](O)[C@@H](O)[C@@H](O)O[C@@H]2CO)[C@H](O)[C@@H](O)[C@@H]1O
inactive: locus YAL013W, strain DEP1, hits give low values 1.02 | locus YAL021C, strain ccr4, hits give low values 1.01 | locus YAL026C, strain drs2, hits give low values 1.01 | locus YAL030W, strain snc1, hits give low values 1 | locus YBL061C, strain skt5, hits give low values 1 | locus YBR009C, strain hhf1, hits give low values 1.06 | locus YBR021W, strain FUR4, hits give low values 1.04 | locus YBR023C, strain chs3, hits give low values 1.01 | locus YBR171W, strain sec66, hits give low values 0.996 | locus YBR229C, strain ROT2, hits give low values 1 | locus YBR231C, strain swc5, hits give low values 1 | locus YBR279W, strain paf1, hits give low values 0.993 | locus YCL011C, strain gbp2, hits give low values 1.02 | locus YCL016C, strain dcc1, hits give low values 1.01 | locus YCL029C, strain bik1, hits give low values 1.01 | locus YCL061C, strain MRC1, hits give low values 1 | locus YCL069W, strain vba3, hits give low values 1.01 | locus YCR088W, strain abp1, hits give low values 0.997 | locus YDL005C, strain med2, hits give low values 0.986 | locus YDL035C, strain GPR1, hits give low values 1.04 | locus YDL040C, strain nat1, hits give low values 0.994 | locus YDL074C, strain BRE1, hits give low values 1.09 | locus YDL101C, strain DUN1, hits give low values 1.01 | locus YDL134C, strain PPH21, hits give low values 1.01 | locus YDL185W, strain tfp1, hits give low values 1.02 | locus YDL192W, strain arf1, hits give low values 1.03 | locus YDR001C, strain nth1, hits give low values 0.999 | locus YDR069C, strain doa4, hits give low values 0.981 | locus YDR101C, strain arx1, hits give low values 1.02 | locus YDR137W, strain rgp1, hits give low values 1.01 | locus YDR159W, strain sac3, hits give low values 0.972 | locus YDR162C, strain NBP2, hits give low values 1.02 | locus YDR195W, strain ref2 0.958 | locus YDR297W, strain sur2, hits give low values 1 | locus YDR318W, strain mcm21, hits give low values 0.994 | locus YDR334W, strain swr1, hits give low values 0.996 | locus YDR335W, strain msn5, hits give low values 1.01 | locus YDR388W, hits give low values 1.02 | locus YDR392W, strain spt3, hits give low values 0.957 | locus YDR502C, strain sam2, hits give low values 0.992 | locus YEL003W, strain gim4, hits give low values 1.02 | locus YEL037C, strain rad23, hits give low values 1.01 | locus YEL061C, strain CIN8 (second series), hits give low values 0.999 | locus YEL061C, strain CIN8, hits give low values 1.01 | locus YER015W, strain faa2, hits give low values 0.995 | locus YER016W, strain bim1, hits give low values 1 | locus YER110C, hits give low values 1.02 | locus YER111C, strain swi4, hits give low values 1 | locus YER155C, strain BEM2 (second series), hits give low values 0.987 | locus YER155C, strain BEM2, hits give low values 1.02 | locus YER167W, strain BCK2, hits give low values 1.01 | locus YFR010W, strain ubp6, hits give low values 0.99 | locus YGL078C, strain dbp3, hits give low values 1.03 | locus YGL086W, strain mad1, hits give low values 1.04 | locus YGL167C, strain pmr1, hits give low values 0.999 | locus YGL173C, strain kem1, hits give low values 1 | locus YGL227W, strain vid30, hits give low values 1 | locus YGL240W, strain doc1, hits give low values 1.03 | locus YGL248W, strain PDE1, hits give low values 1.01 | locus YGL253W, strain hxk2, hits give low values 1.03 | locus YGR078C, strain PAC10, hits give low values 1.03 | locus YGR135W, strain pre9, hits give low values 1.02 | locus YGR252W, strain gcn5, hits give low values 1 | locus YHR013C, strain ard1, hits give low values 0.997 | locus YHR027C, strain rpn1, hits give low values 1.02 | locus YHR030C, strain SLT2, hits give low values 1.01 and 0.972 | locus YHR079C, strain IRE1 (second series), hits give low values 1.01 | locus YHR079C, strain IRE1, hits give low values 0.96 | locus YHR094C, strain hxt1, hits give low values 1.05 | locus YHR129C, strain ARP1, hits give low values 1.02 | locus YHR142W, strain chs7, hits give low values 1.02 | locus YHR200W, strain rpn10, hits give low values 1.02 | locus YIL066C, strain RNR3, hits give low values 1.02 | locus YIL073C, strain SPO22, hits give low values 1.12 | locus YIL125W, strain kgd1, hits give low values 1.01 | locus YIR030C, strain dcg1, hits give low values 1.01 | locus YJL092W, strain hpr5, hits give low values 1.02 | locus YJL095W, strain BCK1 (second series), hits give low values 0.995 | locus YJL095W, strain BCK1, hits give low values 1.02 and 1.06 | locus YJL115W, strain asf1, hits give low values 0.99 | locus YJL129C, strain trk1, hits give low values 0.987 | locus YJL134W, strain LCB3, hits give low values 1 | locus YJL154C, strain vps35, hits give low values 0.991 | locus YJL164C, strain tpk1, hits give low values 1.02 | locus YJL166W, strain qcr8, hits give low values 1.03 | locus YJL168C, strain set2, hits give low values 1.03 | locus YJL187C, strain SWE1 (second series), hits give low values 1.02 | locus YJL187C, strain SWE1, hits give low values 1 | locus YJR043C, strain POL32, hits give low values 1.02 | locus YJR066W, strain TOR1, hits give low values 0.921
